Measurements reported in the supplement of paper PMC3334620.
Whole data set: some 33,000 sequences, median “E-score (-0.5 to 0.5)” near -0.035, cut for the highest 2% near 0.34. Many of the other results were omitted from the sample, so the highest values are more common in it than they were.

Target: T1, Mot3 (UniProt P54785)
T1 sequence: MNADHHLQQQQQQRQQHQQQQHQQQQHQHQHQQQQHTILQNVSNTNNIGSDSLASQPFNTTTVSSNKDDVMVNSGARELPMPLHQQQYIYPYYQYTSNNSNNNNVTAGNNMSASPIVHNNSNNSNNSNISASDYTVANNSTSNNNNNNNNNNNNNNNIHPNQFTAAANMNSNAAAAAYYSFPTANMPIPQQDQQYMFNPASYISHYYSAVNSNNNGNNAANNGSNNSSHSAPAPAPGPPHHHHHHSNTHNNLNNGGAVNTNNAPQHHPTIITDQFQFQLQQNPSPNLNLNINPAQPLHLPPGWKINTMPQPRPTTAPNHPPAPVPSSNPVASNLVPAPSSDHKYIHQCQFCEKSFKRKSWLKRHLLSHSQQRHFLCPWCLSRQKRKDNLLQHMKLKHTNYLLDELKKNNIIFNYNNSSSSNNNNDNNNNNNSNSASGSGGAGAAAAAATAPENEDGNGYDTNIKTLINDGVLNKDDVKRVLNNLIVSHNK
Assay: PBM E-score (8-mer binding enrichment) (E-score (-0.5 to 0.5)); higher = stronger / more preferred TF binding
Details: protein concentration: 200 nM; construct: GST-full length
Experimental: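 Universal 'all 10-mer' protein binding microarrays (Agilent AMADID 015681) probed with GST-tagged S. cerevisiae TFs (full-length or DBD) made by in vitro transcription/translation (PURExpress), about 100-200 nM. Bound TF was detected with fluorescent anti-GST. Each ungapped 8-mer (which stands for itself and its reverse complement) is scored by the PBM enrichment score (E-score), a modified Wilcoxon-Mann-Whitney statistic from -0.5 to +0.5, computed with the Universal PBM Analysis Suite. Scale: above 0.35 generally sequence-specific binding.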

Sequence	PBM E-score
GAGGAAAC	-0.027
GGTGCCGA	0.0164
TACACGGA	0.357
ACGGTGCA	0.184
AAGGTCCC	-0.184
AGTACATC	0.166
GTCGCACA	-0.125
GAAAGGAC	-0.118
GCTTACAC	0.178
AAGTAACC	0.00035
GTCGAACA	0.0718
GGTGCTAA	-0.0828
ACGCACTG	0.00111
ACACTGGC	0.00843
CAAATGTA	0.272
CGCAGCCC	-0.265
ATGGAACA	-0.111
CGGGCAAA	0.0704
GTTGTGTA	0.373
ATACACGC	0.37
ATTAACAA	0.328
TCATGTAA	0.414

Sequence	PBM E-score
TCATTAGA	0.0474
AACATGAT	0.349
ACACAGGG	0.213
ACATCGGG	-0.13
AGTACCAG	-0.106
CCATCTGC	-0.272
CGTCTGTA	0.135
ACCATCAA	-0.0603
AATGAGCC	-0.238
GATGTCGA	0.215
GCCGCTAA	-0.0753
ATGACACG	0.384
GAAGGTAC	0.438
TGTTAACA	0.361
ACCATTTC	-0.123
ACGTCGCC	-0.00307
TAGGAGCA	0.0656
GTAACATA	0.26
ATCTACAC	0.375
CTCAGGAA	0.335
AAGCACGG	0.0983
GGGAAGCA	-0.178

Sequence	PBM E-score
GTCTACAC	0.275
AAGGCTGC	-0.00639
AAGTGCCA	0.0649
ACACGTGG	0.236
ATCCACGG	-0.0193
ATCAGCCC	-0.272
CAGATACG	-0.243
ACACGGGA	0.29
GGCGTGTA	0.383
AGGATCGA	-0.0463
CCTGTCGC	-0.046
CTTTCCTA	0.399
CACACTCC	-0.178
AGCCTGAA	0.223
GCCCTTAC	-0.0326
ACCATTAA	0.0184
GAAATGTA	0.0874
GAAGTACC	0.00084
ACAGACTG	-0.0643
CAGGAACG	0.466
CCAGAACG	-0.0663
ACTTTCCG	-0.182

Sequence	PBM E-score
GATCGCAA	-0.129
AGATGTAT	0.133
GATGCCTA	0.439
AGAGGGCC	-0.371
AGGCATCC	0.384
GCCGTTAC	-0.13
AAAGGAAG	0.059
AGGAACCA	0.419
ATGTAACA	0.373
GAGGTACC	-0.0594
AATTTTAT	0.0903
GTCAGAGA	-0.242
GTACATAA	0.306
CAAGTCGG	-0.254
ATTACAAA	0.347
GAGGCACC	0.463
CATTGGAG	-0.179
ACTTACAC	0.217
CAAAGGCA	0.479
AATGTAGG	0.191
ACAGACGT	0.119
ATATTGGA	0.0164
